Six1-Eya2 inh = qHTS Assay for Inhibitors of the Six1/Eya2 Interaction. activity change, % (concentration not given with the values). AlphaScreen GST-Six1/His-Eya2 binding, biochemical; stronger effect = lower value. hit rate 0.56% among 360,000
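Six1/Eya2 binding was read as AlphaScreen signal after compounds were pinned into GST-Six1 plus His-tagged Eya2 (5X stock 250/500 nM) in pH 8.0 Tris/NaCl/TCEP buffer, beads added, then incubated 1 h, 37 C, dark.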
CtBP-E1A inh = qHTS Assay for Inhibitors of the CtBP/E1A Interaction; hit rate 0.49% among 340,000; CtBP / adenovirus E1A interaction (AlphaScreen); AID 651724, 2012; activity change, % (concentration not given with the values); AlphaScreen GST-E1A/His-CtBP binding, 1536-well; stronger effect = lower value
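In 5 uL wells, 23 nL compound meets equimolar GST-E1A and His-CtBP (5X stock 125 nM each) for 2 h, 37 °C. Beads (5X, 50 ug/mL) then 1 h, 37 °C, dark.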
PI4K2A block = qHTS for small molecular inhibitors of PI4K2A; AID 1346378, 2018; hit rate 0.13% among 420,000; Phosphatidylinositol 4-kinase type 2-alpha (Homo sapiens), Q9BTU6; purified PI4K2A, ADP-Glo luminescence, 1 h; stronger effect = lower value; activity change, negative = inhibition, % at 76.9 µM; in the data active = activity change below about -50%; inconclusive = mostly about -30% to -49%;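 also: -100% = wells without enzyme as full effect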
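PI4K2A activity was measured by ADP-Glo luminescence: enzyme (4 ug/mL stock) and phosphatidylinositol (1.2 mM stock) in Tris pH 7.5/MgCl2/EGTA/Triton X-100 buffer were reacted with ATP (300 microM stock) for one hour at ambient temperature.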
PI5P4Ka inh = qHTS for Inhibitors of phosphatidylinositol 5-phosphate 4-kinase (PI5P4K) | hit rate 1.2% among 330,000 | PI5P4Kalpha enzyme, ADP-Glo luminescence, 60 min; stronger effect = lower value | max response, %; active = max response of -50% or lower; inconclusive = between -30% and -50%; inactive = -30% or higher; also: value at the top dose of about 77 µM
Target sequence (P48426 whole entry, looked up): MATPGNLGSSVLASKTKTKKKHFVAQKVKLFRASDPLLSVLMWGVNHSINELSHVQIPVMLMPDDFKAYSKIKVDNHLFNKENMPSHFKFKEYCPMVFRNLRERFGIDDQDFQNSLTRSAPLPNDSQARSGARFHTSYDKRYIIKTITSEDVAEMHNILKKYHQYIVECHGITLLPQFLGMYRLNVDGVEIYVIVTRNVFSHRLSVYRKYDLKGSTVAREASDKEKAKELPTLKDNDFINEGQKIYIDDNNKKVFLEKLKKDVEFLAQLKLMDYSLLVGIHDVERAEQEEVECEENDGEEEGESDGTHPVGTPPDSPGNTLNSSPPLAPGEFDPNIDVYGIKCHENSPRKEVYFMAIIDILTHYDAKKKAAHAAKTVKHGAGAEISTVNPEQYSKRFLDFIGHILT
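Enzyme plus substrate dispensed, test compounds pinned in, then ATP (5 microM final) added. After 60 min at RT, ADP-Glo reagent 1 for 45 min and reagent 2 for 30 min preceded luminescence imaging.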
pAkt inh = HTS Assay for Inhibitors of Akt Phophorylation: Primary Screen; Neuro2A IGF-stimulated pAkt S473 HTRF, 20 min; stronger effect = lower value; activity change, % for hits at 50 µM; hit rate 0.32% among 360,000; in the data active = activity change below about -80%; inconclusive = mostly about -51% to -80%
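Neuro2A cells (4,500/well, DMEM with 0.5% FBS) were treated with compound at a single 50 µM final concentration, stimulated with 6 nM IGF for 20 min at 37 °C, and lysed. Phospho-Akt Ser473 was read by HTRF as 665/615 ratio ×10^4.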
* hit, by the source's call; i = inactive; ? = inconclusive; nt = no result given. This is a sample that favours compounds with a hit; in the whole collection about 1.8% have one here. Rule as the data show it, unless noted: active = activity change below about -65%; inconclusive = mostly about -30% to -63%; inactive = weaker than that. Unless noted, % is scaled to controls: 0 for no effect and ±100 for the full control effect.

SMILES	Six1-Eya2 inh	CtBP-E1A inh	PI4K2A block	PI5P4Ka inh	pAkt inh
S=c1[nH]nc(-c2ccccn2)n1/N=C/c1cccc(Cl)c1	?	?	-6	-3	i
CC(=O)Nc1cccc(-c2nc3ccccc3s2)c1	-2	-4	-2	5	i
O=C(N/N=C/c1cc(Cl)ccc1O)c1ccncc1	-92*	-95*	10	?	i
CN(C)/C=N/C(=S)Nc1ccc(F)cc1	0	-1	5	8	i
COc1ccc(N2CCN(CC(=O)Nc3ncc(C)s3)CC2)cc1	-8	nt	2	-9	i
O=C(Cn1ncc(Cl)c(Cl)c1=O)Nc1ccc2c(c1)OCO2	-9	5	-26	-52*	i
C#CCOCCOCCOCCNc1nc(N2CCN(C(=O)CCCCCCCCCCNC(=O)[C@@H](CCC(=O)O)n3cc(CCCCCN)nn3)CC2)nc(N2CCN(C(=O)CCCCCCCCCCNC(=O)[C@@H](CCC(=O)O)n3cc(CCCCCN)nn3)CC2)n1	-2	1	-2	-19	i
O=C(N[C@@H]1CC[C@H](CCn2cc(-c3ccccn3)nn2)O[C@@H]1CO)c1ccncc1	-76*	-20	1	1	i
O=C(Nc1nccs1)c1cccc(N2C(=O)c3cccc4c([N+](=O)[O-])ccc(c34)C2=O)c1	2	-2	-1	?	-109%*
O=C(COc1nsnc1N1CCOCC1)N/N=C/c1ccccc1O	-90*	-6	1	0	i
CN1CC(c2ccccc2)C2(SC(=S)N(Cc3ccco3)C2=O)C12C(=O)Nc1ccccc12 (configuration not stated)	-23	-21	4	nt	i
COc1ccc(CCNC(=O)c2c(O)c3cccc4c3n(c2=O)CC4)cc1	7	9	-5	-81*	i
CN(C)Cc1nnnn1-c1ccccc1	2	-12	11	2	i
Cc1nn(CC(=O)Nc2ccccn2)c(C)c1Br	0	5	2	0	i
CC(C)NC(=O)NS(=O)(=O)c1cnccc1NC1CC2CCC1C2 (configuration not stated)	4	0	4	5	-107%*
NC(=O)c1ccsc1NC(=O)COC(=O)c1ccncc1	-9	7	21	-22	i
Cc1ccc(C(=O)NCC(=O)OCc2nnc(-c3ccc([N+](=O)[O-])cc3)o2)s1	-14	3	-10	-62*	i
CCOc1ccc(/C=C2\SC(=S)N(CCC(=O)O)C2=O)cc1	0	-10	-1	1	i
CCOc1ccc(-c2cn3ccccc3n2)cc1	-7	-8	-52*	-25	i
O=c1c(C(c2ccc(O)cc2)c2c(O)nc3n(c2=O)CCS3)c(O)nc2n1CCS2	-1	-9	?	-59*	i
Cc1ccc(N2NC(=O)/C(=C\c3cc4c(cc3[N+](=O)[O-])OCO4)C2=O)cc1C	-19	-1	-4	-57*	i
O=C(NCC1CCCO1)C(=O)N/N=C/c1cc(Cl)ccc1O (configuration not stated)	-80*	-94*	8	-3	i
Cc1ccc(S(=O)(=O)N(C)C[C@@H]2OCc3ccccc3-c3c(n(C)c4ccccc34)C(=O)N([C@H](C)CO)C[C@@H]2C)cc1	-8	-7	0	1	i
CC(C)(C)n1ncc2c(=O)n(CC(=O)c3ccccc3)cnc21	-1	5	-8	1	-115%*
CC(C)(C)c1cc(=O)n2c(C#N)c(C#N)nc2[nH]1	-4	0	-9	-6	-89%*
SMILES	Six1-Eya2 inh	CtBP-E1A inh	PI4K2A block	PI5P4Ka inh	pAkt inh
CCOC(=O)c1c(C)oc2c1c(C=NCc1ccccn1)c(O)c1ccccc12	-75*	-1	-3	-12	i
CC1=NN(c2ccc(S(=O)(=O)O)cc2C)C(=O)C1	6	14	-68*	-13	i
COc1ccc(C2=CC3=C(Br)C(=O)C(C)(OC(=O)c4ccco4)C(=O)C3=CO2)cc1 (configuration not stated)	?	-2	?	-74*	i
Oc1cc(O)cc(/C=C/c2ccc(O)c(O)c2)c1	?	-25	-53*	-53*	i
CCN(CC)CCOC(=O)c1ccc(N/C=C(/C#N)c2nc(-c3cc4ccccc4oc3=O)cs2)cc1	0	2	5	?	i
CCOc1ccc2nc(SCC(=O)NCC3CCCO3)sc2c1 (configuration not stated)	9	0	2	5	i
CN(C)C(=O)CNC(=O)C1CCCCC1	-1	1	-4	-7	i
CCN(CC)CCN(C(=O)CN1C(=O)c2ccccc2C1=O)c1nc2cc3c(cc2s1)OCO3	-10	-83*	-1	6	i
Cc1ccnc2nc(C(=O)Nc3ccc(N4CCOCC4)cc3)nn12	-13	-2	?	-20	-103%*
Cn1cnc([N+](=O)[O-])c1Sc1ccc(Br)cc1	4	nt	-6	3	i
Oc1c(N=Nc2ccc(F)cc2)ccc2ccccc12	?	-76*	-10	-1	i
CCCC(=O)C1=C(O)C(C(=O)OC)C(C)(C)CC1=N (configuration not stated)	-3	3	9	-2	i
COC(=O)Oc1ccc(/C=N/NS(=O)(=O)c2ccccc2)cc1OC	-4	3	-7	0	i
COCCCNC(=O)CC(NS(=O)(=O)c1ccc(OC)cc1)c1ccc(OC)cc1 (configuration not stated)	6	2	1	-8	i
O=C(Nc1ccc(C2=CN(Cc3ccccc3)CCC2=O)cc1)OCc1ccccc1	4	3	-4	0	i
O=c1cc(O)n(C2CCCCCC2)c(=O)[nH]1	24	0	-51*	-20	i
O=C(CN1C(=O)NC2(CCOc3ccccc32)C1=O)NCc1ccccc1 (configuration not stated)	7	-14	-3	1	i
O=S(=O)(O)c1cc(I)c(O)c2ncccc12	nt	nt	1	nt	nt
O=c1c2cc(F)ccc2sn1-c1ccccc1Cl	-7	-2	-5	-84*	i

Screening results (PubChem BioAssay)
